Only some compounds are listed: those with a hit (about 3.5% of all), similar ones and a draw of the others.
TEAD-YAP block: TEAD-YAP interaction inhibition. HEK-TIYL cells, TEAD-Gal4/YAP UAS-luciferase luminescence. inhibition, % at 9.12 µM. 640,000 tested, 1.4% active. AID 1259422; in the data active = inhibition above about 32%
GPR151 activ: human GPR151 activation; Q8TDV0; PathHunter beta-arrestin GPR151 cells, luminescence; activation, % at 11.2 µM; 650,000 tested, 1% active; in the data active = activation above about 4.9%
MITF primary: inhibitors of human MITF. O75030. AlphaScreen MITF homodimerization, bead proximity signal. inhibition, % at 2.6 µM. 650,000 tested, 0.91% active. AID 1259374; in the data active = inhibition above about 50%
FBW7 activator: activators of human E3 ligase FBW7; 650,000 tested, 0.13% active; AlphaScreen FBW7–phospho-cyclin E peptide binding, activator screen; AID 1259310; Q969H0; normalized activity (activation), % at 26.1 µM; in the data active = normalized activity above about 1.9%;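 note: purified mutant Fbw7 with reduced substrate affinity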
Target sequence (Q969H0 whole entry, looked up): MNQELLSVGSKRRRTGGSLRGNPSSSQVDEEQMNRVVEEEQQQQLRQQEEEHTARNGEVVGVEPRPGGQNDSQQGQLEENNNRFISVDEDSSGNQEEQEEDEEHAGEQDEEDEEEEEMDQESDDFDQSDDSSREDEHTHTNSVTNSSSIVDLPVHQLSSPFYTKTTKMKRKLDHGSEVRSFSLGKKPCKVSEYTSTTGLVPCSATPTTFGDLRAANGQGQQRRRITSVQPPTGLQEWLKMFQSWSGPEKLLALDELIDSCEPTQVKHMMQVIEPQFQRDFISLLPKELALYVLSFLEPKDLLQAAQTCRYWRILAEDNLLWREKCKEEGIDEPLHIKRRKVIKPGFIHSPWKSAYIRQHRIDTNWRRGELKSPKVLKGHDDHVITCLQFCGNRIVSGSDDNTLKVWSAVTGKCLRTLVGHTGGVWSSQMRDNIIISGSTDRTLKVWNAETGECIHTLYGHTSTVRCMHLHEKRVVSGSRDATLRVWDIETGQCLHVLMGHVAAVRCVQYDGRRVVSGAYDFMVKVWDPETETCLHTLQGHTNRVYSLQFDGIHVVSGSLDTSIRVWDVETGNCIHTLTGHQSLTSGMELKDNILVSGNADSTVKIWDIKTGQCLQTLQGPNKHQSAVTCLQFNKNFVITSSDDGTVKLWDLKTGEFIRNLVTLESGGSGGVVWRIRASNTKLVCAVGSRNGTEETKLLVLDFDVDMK
MITF confirm: human MITF inhibition, confirmation; shares compounds with MITF primary; AlphaScreen MITF homodimerization, biotin/His-MITF beads; inhibition, % at 2.6 µM; 4,700 tested, 16% active;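 active = inhibition above a cutoff derived from the DMSO control wells, cut at about 28% in these data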;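 note: inhibitors lower the bead chemiluminescence by keeping MITF from dimerizing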
AS interf DR: AlphaScreen optical interference, dose response counter-screen; shares compounds with MITF primary; AlphaScreen optical interference counterscreen, cell-free; IC50, µM; 480 tested, 6% active; AID 1259373; call rule not given here
AS interf ctr: counter-screen: compounds optically interfering with AlphaScreen. LysRS AlphaScreen counterscreen, signal interference, triplicate. 4,700 tested, 7.6% active. inhibition, % at 2.6 µM. shares compounds with MITF primary;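 active = inhibition above a cutoff derived from the DMSO control wells, cut at about 30% in these data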
Large screens that a line does not name were inactive (follow-up assays come after a bar, where shown).

COCCN1CCC(CN(C)c2nc3nonc3nc2N2CCCCC2)C1 (stereo unspecified)	none
CN1CCC(NCc2ccc(F)cc2)CC1	MITF primary 57.3 | MITF confirm inactive | AS interf ctr inactive
CC1=C([N+](=O)[O-])CS(=O)(=O)/C1=C\c1ccccc1	none
CN(Cc1ccc(C(=O)NCc2ccccc2Cl)c(=O)[nH]1)Cc1nccn1C	MITF primary 52 | MITF confirm 38 | AS interf ctr 78
c1ccc2c(NC3CCCC3)nc(N3CCNCC3)nc2c1	none
COc1cc(OC)cc(C(=O)N2CCN(C3CCN(Cc4ccccc4)CC3)CC2)c1	MITF primary 58.5 | MITF confirm inactive | AS interf ctr inactive
O=[N+]([O-])c1ccccc1S(=O)(=O)N1CCN(C2CCCCC2)CC1	MITF primary 51 | MITF confirm inactive | AS interf ctr inactive
OCC1CCCN1c1nc(NCCOc2ccccc2)c2ncn(C3CCCCC3)c2n1 (stereo unspecified)	none
Brc1cccc(OCCn2cnc3ccccc32)c1	MITF primary 68.1 | MITF confirm inactive | AS interf ctr inactive
COc1ccccc1CN1CCOCC1	MITF primary 58 | MITF confirm inactive | AS interf ctr inactive
CC(=O)N1CCN(C2=NC(=O)/C(=C\c3ccccc3OC(C)C)S2)CC1	none
COc1ccc(CCNc2nc(Nc3cnccn3)nc3c2ncn3-c2ccsc2)cc1	none
CC(C)NCC(O)COc1ccc(Cl)cc1 (stereo unspecified)	none
CC1CC(C)CN(C(=O)c2ccc(N3CCN(c4ccccn4)CC3)c([N+](=O)[O-])c2)C1 (stereo unspecified)	none
CCN1CCN(CCCCOc2cccc(C(F)(F)F)c2)CC1	MITF primary 64 | MITF confirm inactive | AS interf ctr inactive
CCC(=O)N1CCCc2ccc(NC(=O)Nc3ccc4c(c3)OCO4)cc21	none
Cc1cc(NC(=O)CN2CCCCC2)c2ccccc2n1	MITF primary 51 | MITF confirm inactive | AS interf ctr inactive
Nc1cccc2c1C(=O)N(c1ccccc1)C2=O	MITF primary 52 | MITF confirm inactive | AS interf ctr inactive
COC(=O)CN(CCN(CC(=O)O)CC(=O)OC)CC(=O)O	MITF primary 55 | MITF confirm 41 | AS interf ctr inactive
CS(=O)(=O)Nc1ccc(-c2cnc3cccc(N(C(=O)c4ccccn4)C(=O)c4ccccn4)c3c2)cc1	MITF primary 66 | MITF confirm 36 | AS interf ctr 54
N#Cc1ccc(C(=O)NCCN2CCN(c3nc4c(F)cccc4s3)CC2)cc1	none
COc1ccc(-c2noc(-c3cccc(C)c3)n2)cc1	none
CC(=O)Oc1ccc(C(=O)Nc2cccc(C(=O)NC(C)(C)C)c2)cc1	none
CC(C)C(=O)NCC(c1ccco1)N1CCN(c2ccc(F)cc2)CC1 (stereo unspecified)	none
CC(C)CN1CCC(CN(C)C(=O)CCc2nnc(-c3ccc4c(c3)OCO4)o2)CC1	none
CCOc1ccc(S(=O)(=O)N(C(C)=O)c2ccc(OC(C)=O)cc2)cc1	none
O=C(CSc1nc2ccsc2c(=O)n1-c1ccc(Br)cc1)Nc1ccccc1C(F)(F)F	none
CCOc1cc(C=O)ccc1OCCN1CCOCC1	none
O=[N+]([O-])c1ccc(CN2CCC(N3CCN(c4ccccc4F)CC3)CC2)cc1	none
CS(=O)(=O)c1ccc(N2CCN(c3ccccn3)CC2)cc1	none
O=C(O)c1cc(NN=C2CCCC2)ccc1Cl	MITF primary 72 | MITF confirm 73 | AS interf DR inactive | AS interf ctr inactive
NC(C(=O)Nc1ccc(-c2ccnc3[nH]ccc23)cc1)c1ccc(Cl)cc1 (stereo unspecified)	none
CCC1C(=O)NCCN1Cc1ccc2c(c1)CN(Cc1ccc(OCCO)cc1)CCO2 (stereo unspecified)	none
CN(C)CC(C)(C)CNC(=O)C1CCN(Cc2ccccc2Cl)CC1	MITF primary 63 | MITF confirm inactive | AS interf ctr inactive
CCOc1ccc(C(=O)Nc2ccccc2N2CCCC2)cc1	none
CCN(CC)CC(O)CN1CCN(S(=O)(=O)c2ccc(Cl)cc2)CC1 (stereo unspecified)	MITF primary 61 | MITF confirm inactive | AS interf ctr inactive
COc1ccc([N+](=O)[O-])cc1NC(=O)c1sc2ncnc(N3CCCCC3C)c2c1C (stereo unspecified)	none
c1ccc(-c2ccc(OCCCN3CCNCC3)cc2)cc1	none
CC(Sc1nc2ccccc2o1)C(=O)O (stereo unspecified)	MITF primary 64 | MITF confirm inactive | AS interf ctr inactive
CCn1nnc(NC(=O)c2ccccc2)n1	MITF primary 57.9 | MITF confirm inactive | AS interf ctr inactive
N[C@@H](C(=O)N[C@@H]1C(=O)N2C(C(=O)O)=C(CSC3CNNN3)CS[C@H]12)c1ccc(O)cc1 (stereo partly specified) (tested in a mixture with another compound)	MITF primary 63 | MITF confirm 72 | AS interf DR 0.67 | AS interf ctr inactive
Cc1nc2c(C(=O)NC3CC3)cnn2c(C)c1Cc1cccc(Cl)c1	none
CC(C)CC(=O)N1CCN(C2CCC(C)CC2)CC1 (stereo unspecified)	MITF primary 58.5 | MITF confirm inactive | AS interf ctr inactive
O=C(Nc1c(Cl)cccc1Cl)C1C2CC/C=C\CC/C=C/CCC21 (stereo unspecified)	none
COC(=O)c1ccc(OCC(O)CNS(=O)(=O)c2ccccc2C(=O)O)cc1 (stereo unspecified)	none
CCOC(=O)CC(=O)CSc1nn2c(=O)c(C)nnc2s1	MITF primary 53.2 | MITF confirm inactive | AS interf ctr 36.7
C1=CC2CC1CC2CN1CCN(C2CCC(c3ccccc3)CC2)CC1 (stereo unspecified)	MITF primary 63 | MITF confirm inactive | AS interf ctr inactive
CCOc1ccc(CN2CCN(Cc3ccc(OC)c(OC)c3OC)CC2)cc1	MITF primary 66 | MITF confirm inactive | AS interf ctr inactive
COc1ccc(Br)cc1CN1CCCC(C(=O)N2CCCC2)C1 (stereo unspecified)	MITF primary 79 | MITF confirm inactive | AS interf ctr inactive
CSCCC(C(=O)N(C)Cc1ccc(OC(F)F)cc1)N1C(=O)c2ccccc2C1=O (stereo unspecified)	none
N#Cc1ccc(NC(=O)N2CCC3(CC2)OCc2cc(F)ccc2O3)cc1	none
COCCNCCCCOc1ccc(Cl)c(Cl)c1	MITF primary 57 | MITF confirm inactive | AS interf ctr inactive
O=C(c1ccc(-c2ccccc2)cc1)N1CCN(Cc2ccccc2C(F)(F)F)CC1	MITF primary 65.2 | MITF confirm inactive | AS interf ctr inactive
COc1cccc(N2CCN(c3cc(C)nc4ncnn34)CC2)c1	none
COc1ccccc1N1CCN(C(=O)CN2CCN(C)CC2)CC1	MITF primary 54 | MITF confirm inactive | AS interf ctr inactive
O=C(O)/C=C/C(=O)Nc1ccc(SC(F)F)cc1	MITF primary 56 | MITF confirm inactive | AS interf ctr inactive
Cc1c(NC(=O)COc2ccc3ccccc3c2)cccc1-c1nc2ncccc2o1	none
CC(C(=O)Nc1ccccc1-c1ccccc1)N1CCN(C)CC1 (stereo unspecified)	MITF primary 68 | MITF confirm inactive | AS interf ctr inactive
CN1CCN(CCCCOc2cccc(C=O)c2)CC1	MITF primary 61 | MITF confirm inactive | AS interf ctr inactive
CN1CCN(CCCCOc2cccc(C(F)(F)F)c2)CC1	none
